# From PubChem BioAssay AID602438 (Sanford-Burnham Center for Chemical Genomics, 2012)
# The campaign covered roughly 360,000 compounds. About 3,100 (0.86%) were called active. The sample holds actives, similar compounds and a random draw of the others, so the mix is not that of the screen. Values without a mark were called inactive.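 How the source made its calls: active means inhibition or corrected inhibition above about 18%, plus a signal ratio from 0.5 to 1.5 (limit read from the data, passing the limit was not always enough); inactive means the rest.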
# Target: Neuropilin-1 (Homo sapiens) (UniProt O14786)
# Sequence (O14786 whole entry, looked up): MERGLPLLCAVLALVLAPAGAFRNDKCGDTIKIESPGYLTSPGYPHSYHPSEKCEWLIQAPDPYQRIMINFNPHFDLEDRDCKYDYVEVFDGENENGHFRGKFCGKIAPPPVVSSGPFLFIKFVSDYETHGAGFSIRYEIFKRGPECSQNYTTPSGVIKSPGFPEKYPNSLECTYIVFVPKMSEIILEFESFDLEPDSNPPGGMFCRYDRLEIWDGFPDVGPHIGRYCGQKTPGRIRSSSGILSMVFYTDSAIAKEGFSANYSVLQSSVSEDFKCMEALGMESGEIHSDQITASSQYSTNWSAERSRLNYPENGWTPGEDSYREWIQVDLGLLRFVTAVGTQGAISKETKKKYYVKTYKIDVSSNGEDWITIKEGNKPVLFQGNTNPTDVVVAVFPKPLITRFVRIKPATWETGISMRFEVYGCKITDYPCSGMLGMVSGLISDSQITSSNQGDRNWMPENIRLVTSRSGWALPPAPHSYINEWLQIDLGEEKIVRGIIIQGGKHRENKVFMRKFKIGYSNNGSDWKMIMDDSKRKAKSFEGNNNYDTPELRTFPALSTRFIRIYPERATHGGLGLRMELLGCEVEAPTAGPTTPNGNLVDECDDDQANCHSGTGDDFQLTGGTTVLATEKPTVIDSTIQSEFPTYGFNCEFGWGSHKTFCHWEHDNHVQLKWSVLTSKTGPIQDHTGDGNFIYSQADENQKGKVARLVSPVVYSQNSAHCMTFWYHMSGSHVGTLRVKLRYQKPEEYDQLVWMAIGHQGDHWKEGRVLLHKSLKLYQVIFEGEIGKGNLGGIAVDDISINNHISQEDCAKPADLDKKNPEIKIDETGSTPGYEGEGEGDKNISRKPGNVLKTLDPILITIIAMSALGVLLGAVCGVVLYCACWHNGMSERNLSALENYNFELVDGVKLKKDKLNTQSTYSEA
# Experiment: NRP-1/CendR peptide interaction modulators – biochemical, fluorescence polarization, uHTS, primary screen (AID 602438)
# Settings: FAM-RPARPAR peptide binding to NRP-1, fluorescence polarization; at 25 µM; stronger effect = higher value
row,Structure (SMILES),inhibition
1,COC(=O)C1=C(c2ccccc2)C[C@@H]2CC[C@H]1N2C(=O)NCc1ccco1,-16.6%
2,CC(=O)c1c(O)n(C2CCCCCC2)c(=O)[nH]c1=O,-12.9%
3,Cc1ccc(Cn2nnnc2CN2CCC(n3nnc4ccccc43)CC2)cc1,25.7% (active)
4,CCCCCn1c(=O)c(C(=O)Nc2c(C)n(C)n(-c3ccccc3)c2=O)c(O)c2ccccc21,3.5%
5,COC(=O)C1=C(c2ccccc2)C[C@@H]2CC[C@H]1N2C(=O)N1CCCCC1,32.5% (active)
6,CC(C)c1ccc(OCC(=O)N2CCN(C)CC2)c(Br)c1,13.4%
7,COc1ccccc1C1=NCc2nnc(CSC)n2-c2ccc(Cl)cc21,10.2%
8,COC(=O)[C@@H]1C(OC(=O)c2ccccc2)CC2CCC1N2C (stereo not given in full),-1.6%
9,CCC(=NCCc1ccccc1)c1c(O)n(C2CCCCC2)c(=O)[nH]c1=O,24% (active)
10,Cc1ccc(S(=O)(=O)N(C)c2ccc(C(=O)NCC3(N(C)C)CCCCC3)cc2)cc1,-2%
11,CCCCCCN=C(CC)c1c(O)n(CCCC)c(=O)[nH]c1=O,-5.7%
12,COC(=O)C1=C(c2ccc(C(C)=O)cc2)C[C@@H]2CC[C@H]1N2C(=O)NCCNC(C)=O,34.8% (active)
13,O=c1[nH]c2ccccc2n1C1CCN(C(c2ccccc2)c2nnnn2Cc2ccccc2)CC1 (stereo not given),11.2%
14,CN(C)P(=S)(Nc1ccccc1)C(Cl)(Cl)Cl (stereo not given),7.8%
15,COC(=O)C1=C(c2ccc3ccccc3c2)C[C@@H]2CC[C@H]1N2C(=O)NCCO,-3.3%
16,CCN1c2nc3c(C)cccn3c(=O)c2CC2(C(=O)N(C)C(=O)N(C)C2=O)C1C (stereo not given),10.7%
17,NCCc1c[nH]c2ccc(O)cc12,10.4%
18,COC(=O)C1=C(c2cc3ccccc3s2)C[C@@H]2CC[C@H]1N2C(=O)NCCO,-10.5%
19,COC(=O)C1=C(c2cccc(OCc3ccccc3)c2)C[C@@H]2CC[C@H]1N2C(=O)NNCc1ccccc1,8.8%
20,CC(C)c1ccc(OCC(=O)N2CCCN(C)CC2)cc1,28.1% (active)
21,CN1CCN(C(=O)COc2ccc(C(C)(C)C)cc2Br)CC1,10%
22,CCC(C)(O)C(=O)OC1C(=O)OC2CC3C(C)=CC(=O)C(O)C3(C)C3C4(O)OCC23C1C(C)C4O (stereo not given),9.9%
23,CCOC(=O)[C@]12Cc3ccccc3[C@H]1N(C1CCCCC1)C(=O)c1cc(OC)ccc12,2.7%
24,O=c1[nH]c2ccccc2n1C1CCN(C(c2ccnc3ccccc23)c2nnnn2Cc2ccccc2)CC1 (stereo not given),6.4%
25,Cc1ccc(OC(=O)N(C)C[C@@H]2OCc3cnnn3CCCC(=O)N([C@H](C)CO)C[C@@H]2C)cc1,9.5%
